These results are taken from PubChem BioAssay AID651820 (National Center for Advancing Translational Sciences (NCATS), 2012).

Hit rate of the full screen: of about 340,000 compounds, about 12,000 (3.5%) were called active. Inconclusive results (about 18%) are left out. Many of the other results were omitted from the sample, so actives are more common in it than they were. A number with no mark means an inactive call. The call rests on the fitted dose curve; in most records, active means well fitted inhibition curve with a large enough effect; inconclusive means small, poorly fitted or top-dose-only effect, or another doubt; inactive means no such curve, though single readings can be large or run the other way.
On the % scale 0 is the no-effect control and ±100 the full control effect; potency means the concentration at half of the fitted maximal effect.

The assay is described as follows: qHTS Assay for Inhibitors of Hepatitis C Virus (HCV). As to conditions: Huh7.5.1 HCVcc-Cre infection, luciferase reporter, 44 h; series mostly up to 41.8 µM; activity change, negative = inhibition: at the top concentration. The procedure, abridged: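 Reporter virus HCVcc-Cre (~0.5 moi) infects cells exposed to compound; seeding density 1,000 cells/well with 4 h settling beforehand. Luminescence, 15 sec read, taken 44 h post-infection following a 15 min RT substrate incubation.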
A general note: In qHTS, concentration-response curves come from the screen itself.
For `Cc1cc(C)n2nc(C(=O)OCC(=O)N(C)CC(=O)Nc3ccc(F)cc3)nc2n1`, the “activity change, negative = inhibition” value was -0.618%. As for `Cc1sc2c(c1C)c(=O)n(-c1ccccc1)c(=O)n2CC(=O)NCC1CCCO1` (stereo not given), the “activity change, negative = inhibition” value is -3.51%. Still for that read-out and setting: under `O=C(c1cc(-c2ccc(F)cc2)on1)N1CCN(c2ccc(F)cc2)CC1` stands -27%; under `c1ccc(-c2oc3ncnc(N4CCOCC4)c3c2-c2ccccc2)cc1`, -11%; under `O=C(NCC1CCCO1)c1cc(-c2ccccc2)nc2ccccc12` (stereo not given), -9.2%. On to `CN1CCN(S(=O)(=O)c2cccc(C(=O)N3CCc4ccccc43)c2)CC1`, for which the “activity change, negative = inhibition” value was 21%.

For the compound `Cc1nn(-c2ccccc2)c(C)c1C(=O)OCC(=O)NC(=O)NC1CCCCC1`, the “activity change, negative = inhibition” value was -6.4%.

Take `O=c1c2ccccc2nc2n1C(CSc1ccc(Cl)cc1)CN2` (stereo not given): the “activity change, negative = inhibition” value was -18.2%. On the same count and under the same terms, the same measure for `Cc1nc2ccc(N)nc2nc1C`: 25.2%; for `O=C(COC(=O)c1ccc(O)cc1O)NNC(=O)c1cccs1`: 38.1%.

Consider `COC(=O)c1ccc(C)c(NC(=O)Cn2c(C)csc2=O)c1`, for which the “activity change, negative = inhibition” value was 4.64%. `O=C(CN1C(=O)C2C3CCC(C3)C2C1=O)Oc1ccc2ccccc2c1` (stereo not given): the “activity change, negative = inhibition” value is 16.3%.

On to `c1ccc(C(=NNc2nc3ccccc3s2)c2ccccn2)cc1`, for which the Potency was 1.58 µM (active). On to `Cc1ccc(NC(=O)CN(C)C(=O)c2cccc(S(=O)(=O)N3CCCC3)c2)cc1`, for which the “activity change, negative = inhibition” value is 3.18%. Still for that read-out and setting: under `CN(C)CCNC(=O)/C(=C/c1cccc([N+](=O)[O-])c1)NC(=O)c1ccccc1` stands 15.7%; under `C=CCOc1cccc(C2C(C(=O)c3ccc(C)o3)=C(O)C(=O)N2CCCn2ccnc2)c1` (stereo not given), 12.5%.

Consider `CCOc1ccc(Br)cc1CSC(=N)N`, for which the Potency is 11.2 µM (active). Consider `Cc1sc(NC(=O)C2=COCCO2)c(C#N)c1C`, for which the “activity change, negative = inhibition” value is 14.2%. For `Cc1c(-c2cccc(Cl)c2)nc2ccccc2c1C(=O)OCC(=O)N(C)C1CCS(=O)(=O)C1` (stereo not given), the Potency is 3.55 µM (active).

As to `Cc1ccc(NC(=O)C2CCCN(S(=O)(=O)c3c(C)noc3C)C2)c(C)c1` (stereo not given), the “activity change, negative = inhibition” value is -11.6%. In the case of `CC(C)c1ccc2c(c1)c(SC(C)(C)C)c(CC(C)(C)C(=O)O)n2Cc1ccc(Cl)cc1`, the Potency was 10 µM (active).

Take `COc1ccc(S(=O)(=O)N2CCOCC2)cc1NC(=O)CC1CC2CCC1C2` (stereo not given): the “activity change, negative = inhibition” value was 2.91%. With `CCOC(=O)[C@@H]1[C@H]2COc3ccc(Br)cc3[C@H]2N2C(=O)N(c3ccc(C)cc3)C(=O)[C@@]12C`, the “activity change, negative = inhibition” value was 4.27%. As to `COC(=O)[C@]1(C)N[C@H](c2ccc(-c3ccc(Cl)c(Cl)c3)cc2)[C@@H]2C(=O)N(C)C(=O)[C@@H]21`, the “activity change, negative = inhibition” value was -8.54%. On the same count and under the same terms, the same measure for `CCOc1cc(C(=O)Nc2ccc(S(=O)(=O)Nc3cnc4ccccc4n3)cc2)cc(OCC)c1OCC`: 2.89%; for `COc1ccc2c(CC(=O)NNC(=O)c3ccccc3F)coc2c1`: 6.42%.

Take `COc1ccc(CNC2CCCCC2)cc1`: the “activity change, negative = inhibition” value was 3.26%. Same read-out and setting: the same measure for `Cc1ccc(-n2nc3cc(Cl)c(NC(=O)c4ccco4)cc3n2)cc1`: -13.6%. On to `CC(=O)NCCc1nc2cc(NC(=O)c3ccccc3)ccc2n1C`, for which the “activity change, negative = inhibition” value is 10.2%. As to `CCOc1ccc(CCNC(=O)CN2C(=O)NC3(CCc4ccccc43)C2=O)cc1OCC` (stereo not given), the “activity change, negative = inhibition” value was 7.59%. On the same count and under the same terms, the same measure for `COc1ccc(Sc2nc(-c3ccccc3)ncc2OC)cc1`: -21.6%; for `CCCCCCOC(=O)NCC(O)c1ccccc1` (stereo not given): 6.95%; for `CC(C)CN1CC(C)C(=O)N(c2ccccc2)C1=S` (stereo not given): 2.15%.

`CCOc1ccc(C(CC(=O)O)NC(=O)Cc2ccccc2)cc1OC` (stereo not given): the “activity change, negative = inhibition” value was 20%. As to `C/C(=N/OC(=O)c1c(-c2c(F)cccc2Cl)noc1C)c1cnccn1`, the “activity change, negative = inhibition” value was 0.663%. The same measure, in the same setting: under `Cc1ccc(-c2nc(CS(=O)CC(=O)NC3CCCC3)c(C)o2)cc1` (stereo not given) stands -19.2%; under `COc1cc(/C=C/C(=O)OCC(=O)NC2CC2)cc(OC)c1OC`, -13.3%. For the compound `COc1cccc(N2CCN(CC(=O)Nc3ccnn3C3CCCC3)CC2)c1`, the Potency is 10 µM (active).

In the case of `C/C(=N\Nc1ccc(Cl)nn1)c1ccccc1O`, the Potency is 0.501 µM (active). As to `N/C(=N\OC(=O)CCc1ccccc1)c1cccnc1`, the “activity change, negative = inhibition” value is -0.933%.

As for `N#C/C(=C1\CCCN1)c1nc(-c2ccccc2)cs1`, the Potency was 6.31 µM (active). For the compound `O=C(c1cc2nc(-c3ccccc3)cc(-c3ccccc3)n2n1)N1CCC2(CC1)OCCO2`, the Potency was 10 µM (active). `COC(=O)c1cc(-c2cccs2)nc2ccccc12`: the Potency was 12.6 µM (active).

Regarding `O=C(Nc1ccon1)c1cccc(Cl)c1`, the “activity change, negative = inhibition” value was 22.2%.

On to `O=C(/C=C/c1ccc([N+](=O)[O-])o1)NNC(=O)c1ccc(F)cc1`, for which the Potency is 14.1 µM (active). As to `COc1ccc(S(=O)(=O)N2CCOC2CNC(=O)C(=O)NCc2ccncc2)cc1C` (stereo not given), the “activity change, negative = inhibition” value was -10.5%. The same measure, in the same setting: under `COc1cc(NC(=O)C2=CC(c3ccco3)=NS(=O)(=O)N2C)cc(OC)c1OC` stands 4.73%; under `CCOC(=O)CCCCCC(=O)Nc1ccc2c(c1)CC(=O)N([C@@H](C)CO)C[C@H](C)[C@@H](CN(C)Cc1ccccc1)O2`, 0.684%. The same measure, in the same setting: under `Cc1ccc(S(=O)(=O)N(C)c2ccc(OCC(=O)OCC(=O)N(CC#N)c3ccccc3)cc2)cc1` stands 17.5%. For the compound `O=[N+]([O-])c1ccc(COc2ccccc2CN2CCOCC2)cc1`, the activity change, negative = inhibition was -17.2% [at 8.37 µM].
